Screening data as filed in PubChem BioAssay.
Most compounds without a hit are left out; they make up all but 2% or so of the library.
MBD2 DNA inh = inhibitors of human MBD2 binding to methylated oligonucleotide. Q9UBB5. TR-FRET. inhibition, % at 4.4 µM. 370,000 compounds, 0.31% hits. AID 686964; in the data active = inhibition above about 13%
Rin1 Abl inh = inhibitors of human Rin1-Abl protein interaction | TR-FRET Rin1/Abl binding, biochemical | inhibition, % at 7.35 µM | 360,000 compounds, 0.4% hits | P00519+Q13671; in the data active = inhibition above about 5%, passing the limit was not always enough
LEDGF integ inh = blocks HIV-1 LEDGF/p75-dependent DNA integration | 370,000 compounds, 0.64% hits | TR-FRET IN-LEDGF/p75 DNA integration, Eu/Cy5 | inhibition, % at 3.7 µM;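 active = inhibition above the screen-wide mean plus 3 SD, cut at about 13% in these data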;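 note: signal is the Cy5 over europium emission ratio at 671 and 618 nm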
TCR-CD3 inh = human TCR-CD3 binding inhibition. 360,000 compounds, 0.37% hits. inhibition, % at 9.4 µM. TAMRA-labeled TCR probe fluorescence, biochemical; in the data active = inhibition above about 19%;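 note: recombinant mutant TCR 2C K166C tagged with TAMRA read by polarization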
UHRF1 binding = blocks human UHRF1 binding to methylated DNA. Q96T88. UHRF1 binding to methylated oligo, TR-FRET. inhibition, % at 4.4 µM. 370,000 compounds, 0.75% hits. AID 687016; in the data active = inhibition above about 21%;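 note: UHRF1 SRA domain binding a hemimethylated CpG hairpin DNA probe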
Target sequence (Q96T88 whole entry, looked up, the tested form may be a part): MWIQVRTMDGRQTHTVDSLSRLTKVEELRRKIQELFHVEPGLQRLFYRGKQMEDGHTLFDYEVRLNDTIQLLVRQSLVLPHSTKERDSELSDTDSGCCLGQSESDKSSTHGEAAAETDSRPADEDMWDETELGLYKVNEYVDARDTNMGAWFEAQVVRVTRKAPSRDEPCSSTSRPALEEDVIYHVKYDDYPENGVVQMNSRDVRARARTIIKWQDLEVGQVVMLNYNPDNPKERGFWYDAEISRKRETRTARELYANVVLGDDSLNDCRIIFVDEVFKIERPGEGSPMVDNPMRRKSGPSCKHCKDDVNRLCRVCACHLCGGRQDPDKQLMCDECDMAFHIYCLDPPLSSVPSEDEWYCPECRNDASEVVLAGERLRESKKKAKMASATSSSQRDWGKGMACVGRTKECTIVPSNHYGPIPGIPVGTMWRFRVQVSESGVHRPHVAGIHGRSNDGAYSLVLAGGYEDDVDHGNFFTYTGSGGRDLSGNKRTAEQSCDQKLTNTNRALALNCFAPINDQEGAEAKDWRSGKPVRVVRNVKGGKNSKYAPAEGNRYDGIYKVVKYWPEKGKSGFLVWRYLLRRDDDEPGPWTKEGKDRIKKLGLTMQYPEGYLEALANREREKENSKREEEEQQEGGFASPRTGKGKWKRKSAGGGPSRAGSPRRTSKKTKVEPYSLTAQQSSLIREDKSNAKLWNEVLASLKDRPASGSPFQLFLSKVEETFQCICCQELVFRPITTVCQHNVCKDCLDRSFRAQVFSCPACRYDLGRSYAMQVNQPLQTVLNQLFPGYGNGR
Large screens that a line does not name were inactive; ! = not confirmed by another sample.

Cc1cc(=O)oc2cc(OC(C)C(=O)NC3(C#N)CCCCC3)ccc12 (stereo not drawn)	none
CN(c1ccccc1)S(=O)(=O)c1ccc(NC(=O)c2ccc(-c3ccccc3)cc2)cc1	TCR-CD3 inh 63
CCCC1(c2ccccc2)NC(=O)N(CC(=O)Nc2cc(C)on2)C1=O (stereo not drawn)	none
O=Cc1cn(CC(=O)NCC2CCCO2)c2ccccc12 (stereo not drawn)	none
CN(C)c1cccc(N(C)C)c1CNC(=O)NC(=O)c1c(F)cccc1F	UHRF1 binding 28
Cc1ccc(S(=O)(=O)N2CC(C)N(C(=O)N3CCOCC3)C2C)cc1 (stereo not drawn)	none
CCSCC1COC(c2cccn2Cc2ccc(C)cc2)=N1 (stereo not drawn)	none
CC(=O)Nc1ccc(NC(=O)c2c([N+](=O)[O-])cnn2C)cc1	none
Cc1ccc(-c2nc3c(C)cc(Br)cn3c2Cc2ccccc2C(F)(F)F)cc1	none (no result: Rin1 Abl inh)
c1ccc(COc2ccc(OCCCNC3CCCC3)cc2)cc1	UHRF1 binding 31
O=C(Cc1cccc2ccccc12)Nc1ccc(-c2cc3ccccc3oc2=O)cc1	TCR-CD3 inh 38
COc1cccc(CNC(=O)c2ccc(CS(=O)(=O)Cc3ccccc3C)o2)c1	UHRF1 binding 24
Cc1ccc(NC(=O)CCCN2C(=O)/C(=C/C=C/c3ccccc3)SC2=S)cc1	none
CN(Cc1ccc(Cl)c(Cl)c1)C(=O)C1CSC2(C)CCC(=O)N12 (stereo not drawn)	UHRF1 binding 28
COc1ccc(CCCNC(=O)C2Cc3c(-c4ccc(NC(C)=O)cc4)ccnc3O2)cc1 (stereo not drawn)	none
O=C1C=C(c2ccccc2)C(c2ccccc2)C1 (stereo not drawn)	none
O=C(Nc1sc2c(c1-c1nc3ccccc3s1)CCNC2)C(F)F	none (no result: Rin1 Abl inh, TCR-CD3 inh)
O=S1(=O)N[C@H](Cc2ccccc2)COc2cc(N3CCCC3)ccc21	none (no result: Rin1 Abl inh, TCR-CD3 inh)
Cc1ccc(S(=O)(=O)N2CCCCC2)cc1C(=O)OCC(=O)NC(=O)NC12CC3CC(CC(C3)C1)C2	UHRF1 binding 45
N/C(=N\OC(=O)/C=C/c1ccc(Br)cc1)c1ccccn1	UHRF1 binding 23
Cc1cc(NS(=O)(=O)c2ccc(NC(=O)CSc3nnc(-c4ccncc4)n3-c3ccccc3)cc2)nc(C)n1	none (no result: Rin1 Abl inh, TCR-CD3 inh)
CCN(CC)CCSc1nc(O)c(C(C)C)c(=O)[nH]1	none
COc1ccc(-c2nc3ccc(C)cn3c2CC2CCCCC2)cc1OC	UHRF1 binding 22
Cc1ccc2oc(Nc3nc(-c4ccccc4)cc(=O)[nH]3)nc2c1	UHRF1 binding 75 (no result: Rin1 Abl inh)
Cc1cccc(CC(=O)NCCS(=O)(=O)N2CCN(c3ccccc3)CC2)c1	none
CC(=O)Nc1ccc(O)c(-c2nc3ccccc3s2)c1	UHRF1 binding 39
CC(=O)N(Cc1ccc(F)cc1)C1=C(NCCc2ccccc2)C(=O)c2ccccc2C1=O	LEDGF integ inh 23
CC(=O)Nc1ccc(NC(=O)[C@@H](NC(=O)N2C[C@H]3C[C@@H](C2)c2cccc(=O)n2C3)C(C)C)cc1	none
Nc1[nH]c(C(=O)c2ccccc2)c(-c2ccc3ccccc3c2)c1C(=O)NCc1ccc(F)cc1	none (no result: Rin1 Abl inh)
O=C(c1ccc(C(F)(F)F)cc1)N1CCC(=O)N(C(COCc2ccccc2)Cc2ccccc2)CC1 (stereo not drawn)	UHRF1 binding 40
Cc1cc(C)c(C)c(S(=O)(=O)N2CCN(C)CC2)c1C	UHRF1 binding 39
CCc1noc(C)c1C(=O)NNC(=O)c1nn(CC)c(=O)c2ccccc12	none
Cc1ccc(S(=O)(=O)N2CCOCC2)cc1C(=O)OCC(=O)NC1CCS(=O)(=O)C1 (stereo not drawn)	UHRF1 binding 21
O=C(Nc1c(-c2ccccc2)[nH][nH]c1=O)c1ccco1	UHRF1 binding 63
O=C(N[C@@H](Cc1cccnc1)C(=O)N1CCC[C@H]1C(=O)NCCc1ccccc1Cl)c1ccccc1	none (no result: Rin1 Abl inh)
O=C(NCc1ccccc1Cl)C1CCN(S(=O)(=O)N2CCCC2)CC1	none
CC(c1ccccc1)N(CCC(c1ccccc1)C1CCOC(C)(C)C1)C(=O)c1ccco1 (stereo not drawn)	none
CCOC(=O)/C=C(\C)Sc1cc(O)c2ccccc2c1O	LEDGF integ inh 29
O=C1C(Cl)=C(NCCc2ccccc2)C(=O)c2ccccc21	none
Cc1cc(C(=O)COC(=O)c2ccc(F)cc2)c(C)n1C	none
COc1ccc2cc3[n+](cc2c1OC)CCc1cc2c(cc1-3)OCO2	UHRF1 binding 23!
COc1cccc(-c2ccc(C#N)c(=O)[nH]2)c1	none
Cc1cc(C)c(S(=O)(=O)/N=C2/C=C(Sc3ncn[nH]3)C(=O)c3ccccc32)cc1C	LEDGF integ inh 42
O=C(c1cccs1)N1CCN(Cc2ccccn2)CC1	UHRF1 binding 24
COc1ccc(S(=O)(=O)n2cccc2)cc1	UHRF1 binding 23
O=C(NNC(=O)c1cc(-c2ccccc2)nc2ccccc12)Nc1cccc(Cl)c1	UHRF1 binding 81
c1cc[n+](CCC[n+]2ccccc2)cc1	none
CN(Cc1ccncc1)C(=O)[C@@H]1CCCN1C(=O)[C@@H]1CCCN1	UHRF1 binding 22 (no result: Rin1 Abl inh)
Cc1ccc(C(=O)NC2CCS(=O)(=O)C2)cc1S(=O)(=O)N1CCOCC1 (stereo not drawn)	none
Cc1ccc(C(=O)NCCN(C)C)c(C)c1	none
C=CC[C@@H](CC(=O)N[C@@H](CO)Cc1ccccc1)C(=O)N[C@@H](COC(=O)[C@@H](CC=C)CC(=O)OC(C)(C)C)Cc1c[nH]c2ccccc12	none
CCN(Cc1ccccc1)S(=O)(=O)c1c(N)n(C)c(=O)n(C)c1=O	UHRF1 binding 30
NC(=O)c1ncn([C@@H]2O[C@H](CNCc3cccc4c3sc3ccccc34)[C@@H](O)[C@H]2O)n1	UHRF1 binding 22
Cc1cc(NC(=O)CN2C(=O)NC(C)(c3ccccc3)C2=O)no1 (stereo not drawn)	UHRF1 binding 97
Cc1cc(C)c2nc(NNC(=O)c3ccc(S(=O)(=O)N4CCc5ccccc5C4)cc3)sc2c1	LEDGF integ inh 20
CC(NC(=O)C12CC3CC(CC(C3)C1)C2)c1ccc2c(c1)OCCO2 (stereo not drawn)	none
COC(=O)CCc1sc(Nc2ccccc2)nc1-c1ccc(OC)cc1	UHRF1 binding 37
NC(=O)N[C@@H](Cc1c[nH]c2ccccc12)C(=O)OCC(=O)N1CCCCC1	UHRF1 binding 24
CC(=O)Nc1ccc(Oc2cnc3ccccc3n2)cc1	none
CCCOC(=O)CCCC[C@H]1SC[C@@H](NC(=O)OC)[C@H]1NC(=O)OC	none
N#Cc1cn(CC(=O)NCC2CCCO2)c2ccccc12 (stereo not drawn)	UHRF1 binding 23
Nc1nc(SCC(=O)N2CCN(c3ccccc3)CC2)n[nH]1	none
CCN(CC)c1nc(C(F)(F)F)nc2c1nnn2Cc1ccccc1	UHRF1 binding 39
COC(=O)[C@]12C[C@H](CC(=O)NCCCN3CCCC3=O)C(=O)N(Cc3ccc4c(c3)OCO4)C1=C[C@H](COCc1ccccc1)O[C@@H]2C	none (no result: Rin1 Abl inh)
